Several values for one entry are separate records, joined by “and”; a condition that tells them apart may be missing. Equal entries are not always repeated. About 2,000 (36%) of roughly 5,500 compounds were called active. Inconclusive results (about 18%) are left out. Rule as the data show it: active = normalized growth mostly below about 0.91 (no sharp cut-off); inconclusive = no clear call, values can overlap the other calls; inactive = mostly above about 0.92. Some of the results follow. More than one record can exist for a structure, and the calls need not agree.
Test: chemical genetic growth profiling, strain panel (AID 1159580);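 also: tested at 20 µM; growth read once vehicle control cultures reached saturation at 30 °C; 1 = growth at the plate median or of vehicle wells; lower values mean less growth of the strain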
Details: S. cerevisiae deletion strains, growth OD

Measured: normalized growth

O=c1c2ccccc2[se]n1-c1ccccc1
0.0625 (active) and 0.862 (inactive): locus YGR229C, strain SMI1, stronger effect = lower value
0.0598 (active) and 0.956 (inactive): locus YDR150W, strain NUM1, stronger effect = lower value
0.0627 (active) and 0.948 (inactive): locus YAL013W, strain DEP1, stronger effect = lower value
active: locus YAL021C, strain ccr4, stronger effect = lower value 0.0697 | locus YAL026C, strain drs2, stronger effect = lower value 0.0626 | locus YAL030W, strain snc1, stronger effect = lower value 0.057 | locus YBL061C, strain skt5, stronger effect = lower value 0.0616 | locus YBR009C, strain hhf1, stronger effect = lower value 0.067 | locus YBR021W, strain FUR4, stronger effect = lower value 0.0951 | locus YBR023C, strain chs3, stronger effect = lower value 0.0842 | locus YBR231C, strain swc5, stronger effect = lower value 0.129 | locus YBR279W, strain paf1, stronger effect = lower value 0.0647 | locus YCL011C, strain gbp2, stronger effect = lower value 0.057 | locus YCL016C, strain dcc1, stronger effect = lower value 0.102 | locus YCL029C, strain bik1, stronger effect = lower value 0.873 | locus YCL061C, strain MRC1, stronger effect = lower value 0.0738 | locus YCL069W, strain vba3, stronger effect = lower value 0.0606 | locus YCR088W, strain abp1, stronger effect = lower value 0.0595 | locus YDL005C, strain med2, stronger effect = lower value 0.071 | locus YDL035C, strain GPR1, stronger effect = lower value 0.0537 | locus YDL040C, strain nat1, stronger effect = lower value 0.909 | locus YDL074C, strain BRE1, stronger effect = lower value 0.0969 | locus YDL101C, strain DUN1, stronger effect = lower value 0.869 | locus YDL134C, strain PPH21, stronger effect = lower value 0.0461 | locus YDL192W, strain arf1, stronger effect = lower value 0.0608 | locus YDR001C, strain nth1, stronger effect = lower value 0.0663 | locus YDR069C, strain doa4, stronger effect = lower value 0.0621 | locus YDR101C, strain arx1, stronger effect = lower value 0.437 | locus YDR137W, strain rgp1, stronger effect = lower value 0.754 | locus YDR159W, strain sac3, stronger effect = lower value 0.854 | locus YDR162C, strain NBP2, stronger effect = lower value 0.054 | locus YDR195W, strain ref2 1.46 [resistant] | locus YDR297W, strain sur2, stronger effect = lower value 0.06 | locus YDR318W, strain mcm21, stronger effect = lower value 0.0683 | locus YDR334W, strain swr1, stronger effect = lower value 0.0625 | locus YDR335W, strain msn5, stronger effect = lower value 0.574 | locus YDR388W, stronger effect = lower value 0.0602 | locus YDR392W, strain spt3, stronger effect = lower value 0.0762 | locus YDR502C, strain sam2, stronger effect = lower value 0.0635 | locus YEL003W, strain gim4, stronger effect = lower value 0.106 | locus YEL037C, strain rad23, stronger effect = lower value 0.0632 | locus YEL061C, strain CIN8 (second series), stronger effect = lower value 0.0621 | locus YEL061C, strain CIN8, stronger effect = lower value 0.0485 | locus YER015W, strain faa2, stronger effect = lower value 0.0679 | locus YER016W, strain bim1, stronger effect = lower value 0.147 | locus YER110C, stronger effect = lower value 0.0784 | locus YER155C, strain BEM2 (second series), stronger effect = lower value 0.0943 | locus YER155C, strain BEM2, stronger effect = lower value 0.0677 | locus YER167W, strain BCK2, stronger effect = lower value 0.0545 | locus YFR010W, strain ubp6, stronger effect = lower value 0.07 | locus YGL078C, strain dbp3, stronger effect = lower value 0.0555 | locus YGL086W, strain mad1, stronger effect = lower value 0.062 | locus YGL167C, strain pmr1, stronger effect = lower value 0.0891 | locus YGL173C, strain kem1, stronger effect = lower value 0.0711 | locus YGL227W, strain vid30, stronger effect = lower value 0.0629 | locus YGL240W, strain doc1, stronger effect = lower value 0.0921 | locus YGL248W, strain PDE1, stronger effect = lower value 0.0477 | locus YGL253W, strain hxk2, stronger effect = lower value 0.0553 | locus YGR135W, strain pre9, stronger effect = lower value 0.0669 | locus YGR252W, strain gcn5, stronger effect = lower value 0.162 | locus YHR013C, strain ard1, stronger effect = lower value 0.11 | locus YHR027C, strain rpn1, stronger effect = lower value 0.0642 | locus YHR030C, strain SLT2, stronger effect = lower value 0.0507 and 0.0959 | locus YHR079C, strain IRE1 (second series), stronger effect = lower value 0.65 | locus YHR079C, strain IRE1, stronger effect = lower value 0.12 | locus YHR094C, strain hxt1, stronger effect = lower value 0.0617 | locus YHR129C, strain ARP1, stronger effect = lower value 0.0594 | locus YHR142W, strain chs7, stronger effect = lower value 0.0813 | locus YHR200W, strain rpn10, stronger effect = lower value 0.0601 | locus YIL066C, strain RNR3, stronger effect = lower value 0.0543 | locus YIL073C, strain SPO22, stronger effect = lower value 0.114 | locus YIL125W, strain kgd1, stronger effect = lower value 0.0566 | locus YIR030C, strain dcg1, stronger effect = lower value 0.0629 | locus YJL092W, strain hpr5, stronger effect = lower value 0.0617 | locus YJL095W, strain BCK1 (second series), stronger effect = lower value 0.0731 | locus YJL095W, strain BCK1, stronger effect = lower value 0.12 and 0.111 | locus YJL115W, strain asf1, stronger effect = lower value 0.0858 | locus YJL129C, strain trk1, stronger effect = lower value 0.769 | locus YJL134W, strain LCB3, stronger effect = lower value 0.0503 | locus YJL154C, strain vps35, stronger effect = lower value 0.0602 | locus YJL164C, strain tpk1, stronger effect = lower value 0.0617 | locus YJL166W, strain qcr8, stronger effect = lower value 0.0635 | locus YJL168C, strain set2, stronger effect = lower value 0.0616 | locus YJR043C, strain POL32, stronger effect = lower value 0.0678
0.0595 (active) and 0.975 (inactive): locus YGR078C, strain PAC10, stronger effect = lower value
inactive: locus YAL040C, strain CLN3, stronger effect = lower value 0.981 | locus YBR171W, strain sec66, stronger effect = lower value 0.927 | locus YBR229C, strain ROT2, stronger effect = lower value 1.02 | locus YCL061C, strain MRC1 (second series), stronger effect = lower value 0.952 | locus YDL185W, strain tfp1, stronger effect = lower value 0.999 | locus YDR363W, strain ESC2, stronger effect = lower value 0.988 | locus YER002W, strain NOP16, stronger effect = lower value 0.999 | locus YER111C, strain swi4, stronger effect = lower value 0.937 | locus YJL187C, strain SWE1 (second series), stronger effect = lower value 0.907 | locus YJR066W, strain TOR1, stronger effect = lower value 0.883

From PubChem BioAssay AID1159580 (chemical genetic matrix, 2015)
